Data as given in PubChem BioAssay AID624117 (National Center for Advancing Translational Sciences (NCATS), 2012).
Records with an inconclusive call do not appear. Active and inactive are the calls of the source. The call rests on the fitted dose curve; in most records, active means well fitted curve in the direction sought with a large enough effect; inconclusive means small, poorly fitted or top-dose-only effect, or another doubt; inactive means no such curve, though single readings can be large or run the other way.

Assay: qHTS Assay for Rab9 Promoter Activators: Hit Validation Using Renilla Luciferase Read-Out
Settings: Huh7 NPC1 promoter Renilla luciferase reporter, 24 h; series mostly up to 76.9 µM
In short: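 Hit validation in Huh7 NPC promoter-luciferase reporter line: compound treatment 24 h at 37 deg C, then luminescence measured after 10 min room-temperature incubation with […] reagent.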

Potency, inactive:
CCCCn1c(CCNC(=O)c2cccs2)nc2ccccc21
Cc1csc(NC(=O)CSc2nnc(-c3ccncc3)o2)n1
Cc1ccc(C(=O)c2cn[nH]c2-c2ccccc2O)cc1
O=C(CSc1nnc(-c2csc3c2CCCC3)o1)Nc1ccccc1
CCC1=[N+](CC(=O)c2ccc(C)cc2)CCn2cccc21
CN(C)C(=O)[C@H]1C[C@H]1[C@@H](O)[C@H](CO)NC(=O)[C@H](COCc1ccccc1)NC(=O)OC(C)(C)C
Cc1cccc(C)c1NC(=O)Nc1cccs1
O=C(CSc1nnc(-c2ccccn2)o1)Nc1ccccc1F
Cc1noc(/C=C/N(C)C)c1S(=O)(=O)N1CCCC(C(=O)N2CCCCC2)C1 (stereo not drawn)
O=C(CCCn1c(=O)oc2ccccc21)N1CCN(c2ccccn2)CC1
O=C(NCCc1ccccc1)c1cc2ncc(Br)cn2n1
O=C(CSc1nnc(Cc2cc(=O)[nH]c(=O)[nH]2)n1-c1ccc(Cl)cc1)NC1CCCC1
Cc1cccc(N2CCN(C(=S)c3ccccc3)CC2)c1
Cc1cc(C)c2c(N)c(C(=O)Nc3ccc([N+](=O)[O-])cc3)sc2n1
Cc1nn(CCCC(=O)NCc2ccc(F)cc2)c(C)c1[N+](=O)[O-]
COc1ccccc1OCCCC(=O)NCc1ccco1
CC(=O)[C@@H]1[C@@H](C(=O)c2ccc(C)cc2)[C@]2(C(=O)Nc3ccccc32)[C@H]2C=Cc3cc(F)ccc3N12
COc1ccc(NC(=O)Nc2ccc(Cc3ccncc3)cc2)cc1OC
